The text below walks through data of PubChem BioAssay AID1851 (National Center for Advancing Translational Sciences (NCATS), 2009).

Screen size: about 16,000 compounds; about 4,000 (25%) were called active. Another 26% or so got no clear call; they are omitted. The call rests on the fitted dose curve; in most records, active means well fitted curve in the direction sought with a large enough effect; inconclusive means small, poorly fitted or top-dose-only effect, or effect the other way; inactive means no such curve, though single readings can be large or run the other way. Not all results are given here. Peptide text beside a SMILES is read from it.
On the % scale 0 is the no-effect control and ±100 the full control effect.

Sequence of Cytochrome P450 2C9 (Homo sapiens) (P11712 whole entry, looked up): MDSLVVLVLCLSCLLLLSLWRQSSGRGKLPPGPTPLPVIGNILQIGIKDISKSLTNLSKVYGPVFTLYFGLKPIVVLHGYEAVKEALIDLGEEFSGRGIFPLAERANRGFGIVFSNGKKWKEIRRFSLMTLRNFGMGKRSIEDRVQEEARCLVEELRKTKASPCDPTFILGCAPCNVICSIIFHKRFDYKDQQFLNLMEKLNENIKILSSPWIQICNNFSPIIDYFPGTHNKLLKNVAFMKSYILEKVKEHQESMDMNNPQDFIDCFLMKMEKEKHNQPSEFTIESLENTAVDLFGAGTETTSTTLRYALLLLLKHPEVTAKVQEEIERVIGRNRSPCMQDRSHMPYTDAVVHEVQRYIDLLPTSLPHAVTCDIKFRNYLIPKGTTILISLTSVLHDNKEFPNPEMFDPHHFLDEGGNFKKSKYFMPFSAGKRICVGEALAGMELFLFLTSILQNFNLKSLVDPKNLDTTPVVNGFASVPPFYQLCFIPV

This assay has as its target Cytochrome P450 2C9 (Homo sapiens) (UniProt P11712). The assay can be described thus: Cytochrome panel assay with activity outcomes. The note with it: recombinant CYP, pro-luciferin dealkylation, luminescence, p450-cyp2c9; series mostly up to 57.1 µM; activity, negative = inhibition: at the top concentration.
On to `N#C/C(=C\c1ccc(O)c(O)c1)C(=O)OCCc1cccs1`, for which the AC50 (commonly the concentration giving half of the maximal activity seen) was 15.8 µM (active).
For `Cc1ccc(/C=N/NC(=O)Cn2nccc2C)o1`, the “activity, negative = inhibition” value is -17.9% (inactive).
On to `CN1CCN(c2ncncc2-c2ccccc2C(F)(F)F)CC1`, for which the activity, negative = inhibition was 10.5% [at 2.29 µM] (inactive).
On to `O=C(NCCN1CCOCC1)c1ccc2ccccc2c1`, for which the “activity, negative = inhibition” value is 0.564% (inactive).
`NS(=O)(=O)c1cc2c(cc1Cl)N[C@@H](C(Cl)Cl)NS2(=O)=O`: the “activity, negative = inhibition” value was 15% [at 25.6 µM] (inactive).
The same measure, in the same setting: the figure for `C/C(CCN1CCc2nc(-c3ccccc3)c(-c3ccccc3)cc2C1)=N\OC[C@@H](O)[C@@H]1O[C@@H]2OC(C)(C)O[C@@H]2[C@H]1O` is -8.77% [at 11.4 µM] (inactive); for `COc1cc([C@H](O)CO)ccc1O` it is 4.28% (inactive).
Still for that read-out and setting: the figure for `O=C(O)C[n+]1ccccc1` is 6.61% [at 11.4 µM] (inactive); for `Cc1noc(C)c1-c1nc(NC2CCNCC2)c2ccccc2n1` it is 13% [at 2.29 µM] (inactive).
As for `CC(=O)N[C@@H](CC(=O)O)C(=O)N[C@@H](CCC(=O)O)C(=O)O` (Ac-Asp-Glu-OH), the AC50 entry is “inactive”.
Take `O=C(c1csnn1)N1CCC2(CC1)CN(c1ccncc1)C2`: the AC50 is 2.51 µM (active).
`C=C1CC[C@H](O)C/C1=C/C=C1\CCC[C@]2(C)[C@H]1CC[C@H]2[C@@H](C)/C=C\[C@@H](C)C(C)C`: the “activity, negative = inhibition” value was -8.1% [at 25.6 µM] (inactive).
The same measure, in the same setting: with `COc1cc(C(=O)N2CCC(NC(=O)C(Cc3ccc(C(C)C)cc3)NC(C)=O)CC2)cc(OC)c1OC` (stereo unspecified) the figure was -6.93% (inactive).
As to `Nc1ncnc2c1ncn2C[C@@H](O)C(=O)O`, the activity, negative = inhibition is -0.945% [at 11.4 µM] (inactive).
On the same count and under the same terms, the figure for `Cc1cnc(CNc2ncnc3ccc(-c4ccc5c(c4)OCO5)cc23)cn1` is -11.4% [at 2.29 µM] (inactive).
For `CC(=O)Nc1nnc(SCc2ccc(F)cc2)s1`, the “activity, negative = inhibition” value was -26.3% (inactive).
As for `C=C1C(=O)C=C2CN(C(=O)c3ccccc3)[C@@](Cc3ccc(F)cc3)(C(=O)OC)[C@@H]12`, the AC50 was 3.98 µM (active).
Same read-out and setting: with `CC(CC(=O)Nc1ccc(Cl)c([N+](=O)[O-])c1)c1ccccc1` (stereo unspecified) the figure was 14.1 µM (active); with `Cc1nc2ccccc2c(=O)n1NC(=O)c1ccccc1Cl`, 7.94 µM (active).
Turning to `CC(Sc1nc(NCc2ccccc2)nc(N(C)C)n1)C(=O)Nc1ccccc1` (stereo unspecified), the AC50 is 0.562 µM (active).
In the case of `COc1cccc(CNc2ccc3nc(-c4ccc(N)cc4)c(OC)n3n2)c1`, the “activity, negative = inhibition” value is -6.12% (inactive).
On the same count and under the same terms, the figure for `CCNC(=S)N1CC(C)OC(C)C1` (stereo unspecified) is -4.79% (inactive).
Regarding `Cc1c(CCO)c(=O)n(-c2ccccc2)n1S(=O)(=O)c1c(Cl)cc(Cl)cc1Cl`, the AC50 is 5.01 µM (active).
As for `COc1ccc(-n2c(=O)c(C)nc3cnc(N(C)C)nc32)cc1`, the “activity, negative = inhibition” value is 6.2% (inactive).
For the compound `CCOc1ccc2[nH]c(=O)c(CN(CCc3ccccc3)C(=O)N3CCCC3)cc2c1`, the AC50 is 7.94 µM (active).
For the compound `CCS(=O)(=O)Nc1ccc(C2=NN(C(=O)c3ccco3)C(c3ccc(C)cc3)C2)cc1` (stereo unspecified), the AC50 is 2.24 µM (active).
Consider `COc1cccc(-c2nccc(NCc3ccccc3)n2)c1`, for which the activity, negative = inhibition is -19.2% [at 2.29 µM] (inactive).
The same measure, in the same setting: with `FC(F)(F)c1ccccc1-c1cncnc1NCc1cccs1` the figure was -5.24% [at 2.29 µM] (inactive); with `COc1ccc(NC(=O)N2CCCC3(CCN(C(=O)c4ccco4)CC3)C2)cc1`, -29.7% (inactive).
The same measure, in the same setting: the figure for `COc1cccc(C(=O)Nc2nc3c(s2)CN(C)CC3)c1` is -22.5% (inactive).
With `COC(=O)C1=C(C)Nc2ncnn2C1c1cccnc1` (stereo unspecified), the “activity, negative = inhibition” value is -28.3% (inactive).
The same measure, in the same setting: the figure for `COc1ccc(COC(=O)N/N=C2/C[C@@H](O)[C@@H](O)[C@@H]3[C@@H]4C(=O)N(C(C)(C)C)C(=O)[C@H]4CC[C@H]23)cc1` is 20.6% [at 11.4 µM] (inactive).
Consider `COCC(=O)N1CCC2(CC1)CCN(C(c1ccccc1)c1ccccc1)CC2`, for which the “activity, negative = inhibition” value was 2.97% (inactive).
Still for that read-out and setting: with `Cc1nc2cnc(N3CCOCC3)nc2n(C)c1=O` the figure was -21.1% (inactive).
The same measure, in the same setting: with `Cc1c(N2CCCC2)cc2c(c1NC(=O)c1ccccc1Cl)C(C)(C)CC2(C)C` the figure was -14.9% [at 11.4 µM] (inactive); with `COc1ccccc1-c1ccc2ncnc(NCc3cccnc3)c2c1`, -19.3% [at 2.29 µM] (inactive); with `O=C(CNS(=O)(=O)c1ccc(Br)s1)N1CCC(N2CCCCC2)CC1`, -20.1% (inactive).
As to `COc1ccccc1NC(=O)c1nc[nH]c1C(=O)Nc1ccccc1OC`, the “activity, negative = inhibition” value was -16.4% (inactive).
Consider `O=C1CC2(CCCC2)CC(=O)N1CCCCNC[C@H]1COc2ccccc2O1`, for which the “activity, negative = inhibition” value is -16.7% (inactive).
The same measure, in the same setting: with `NC(=O)c1ccccc1-c1nc(-n2ccnc2)c2ccccc2n1` the figure was 8.72% [at 2.29 µM] (inactive).
The same measure, in the same setting: with `S=c1c2[nH]cnc2ncn1CCSc1ncnc2nc[nH]c12` the figure was -0.398% [at 11.4 µM] (inactive).
`C[N+]1(C)CCC[C@@H](OC(=O)C(O)(c2ccccc2)c2ccccc2)C1`: the “activity, negative = inhibition” value was 4.11% [at 25.6 µM] (inactive).
For `COc1ccc(NC(=O)CSc2nnc(C3CC3)n2-c2ccccc2)cc1`, the AC50 is 10 µM (active).
Same read-out and setting: with `COC(=O)CCSc1cc([N+](=O)[O-])cc2c1c(C1OCCS1)nn2-c1ccccc1` (stereo unspecified) the figure was 10 µM (active); with `CC1Cc2ccccc2N1Cc1nc2cc(C(F)(F)F)ccc2c(=O)[nH]1` (stereo unspecified), 5.01 µM (active).
Take `CSc1nc(N)c2ncn([C@@H]3O[C@@H](COP(=O)(O)OP(=O)(O)O)[C@@H](O)[C@H]3O)c2n1`: the “activity, negative = inhibition” value was 8.4% (inactive).
